Screening results from PubChem.
FMDV inh = foot and mouth disease virus antiviral activity | FMDV antiviral cell-based qHTS | hit rate 1.2% among 410,000 | AID 1159524 | Potency, µM (highest dose often 57.9 µM), inactives show at the top dose activity change, negative = inhibition, usual class: inhibitors; calls by dose curve; tested in HEK293T cells; note: read-out not given here; potency is the fitted concentration of half-maximal effect; nearly all actives have a fitted effect of over 45% in size
VACV mCherry inh = inhibitors of vaccinia virus infection (mCherry reporter signal). AID 720579. Potency, µM (doses to about 36.5 µM), for the others: at the highest dose activity change, negative = inhibition, hits mostly inhibitors. hit rate 0.63% among 310,000. Vaccinia virus mCherry reporter infection, fluorescence; calls by dose curve; tested in A549 cells; note: potency is the fitted concentration of half-maximal effect; nearly all actives have a fitted effect of over 35% in size
Marburg entry inh = Marburg virus entry inhibition; Marburg virus pseudotyped entry inhibition, cell reporter; Potency, µM (doses to about 37.8 µM), for the others: top-dose activity change, negative = inhibition, actives largely listed as inhibitors; hit rate 1.8% among 300,000; AID 540276; calls by dose curve; tested in HEK293 cells; note: potency is the fitted concentration of half-maximal effect
HCMV antiviral = inhibitors of human cytomegalovirus | HFF cells, HCMV-luciferase reporter, 72 h; hits give low values | activity change, negative = inhibition, % at 57.5 µM | hit rate 4.5% among 410,000 | AID 1259415; in the data active = activity change below about -60%; inconclusive = no clear call, values can overlap the other calls; inactive = above about -39%
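After 16 h attachment at 37C, HFF cells received test compound and HCMV-luciferase (1 PFU/cell); reporter luminescence read 72 h later, data normalized against buffer-only and known inhibitor Salinomycin.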
VACV Venus inh = vaccinia inhibition (Venus reporter). AID 720580. Vaccinia virus Venus reporter expression, fluorescence. Potency, µM (doses to about 36.5 µM), for the others: at the top dose activity change, negative = inhibition, actives largely listed as inhibitors. hit rate 0.46% among 330,000; calls by dose curve; tested in A549 cells; note: potency is the fitted concentration of half-maximal effect; nearly all actives have a fitted effect of over 30% in size
Lassa entry inh = blocks Lassa virus binding to or entry into cells; Lassa virus pseudotype entry inhibition, cell reporter; Potency, µM (doses to about 37.9 µM), for inactives: at the highest dose activity change, negative = inhibition, most hits filed as inhibitors; hit rate 1.2% among 300,000; calls by dose curve; tested in HEK293 cells; note: potency is the fitted concentration of half-maximal effect; nearly all actives have a fitted effect of over 50% in size
The depositor's hits bear a star; [ ] = remark or other dose. Compounds with a hit are over-represented: about 6.5% of the library has one in this group of screens. % is set by controls: 0 for no effect and ±100 for the full control effect.

`COc1cccc(-c2nc(NC3CC3)c3ccccc3n2)c1` gave FMDV inh 9%.
`N#CC(c1ccccc1)c1ccc2c(C(F)(F)F)cc(C(F)(F)F)nc2n1` (centres undefined) gave FMDV inh inconclusive, VACV mCherry inh -13%[1.46 µM], Marburg entry inh 7.1µM*, HCMV antiviral -104*, VACV Venus inh 1% and Lassa entry inh 11µM*.
O=C(CSc1nc(-c2ccc(F)cc2)[nH]c1-c1ccc(F)cc1)Nc1ccc2c(c1)OCO2 was read as FMDV inh inconclusive, VACV mCherry inh -21%, Marburg entry inh inconclusive, HCMV antiviral inconclusive, VACV Venus inh -18% and Lassa entry inh inconclusive.
COc1ccc(NC(=O)Cc2ccccc2F)cn1 was read as FMDV inh 31%, VACV mCherry inh -13%, Marburg entry inh 10%[46.1 µM], HCMV antiviral 46, VACV Venus inh -16% and Lassa entry inh inconclusive.
Screening Oc1cccc2ccc(/C=C/c3ccccc3Cl)nc12 returned FMDV inh 18%, VACV mCherry inh inconclusive, HCMV antiviral -29 and VACV Venus inh -25%.
Screening CCc1ccc(-c2cc(C(=O)Nc3c(C)n(C)n(-c4ccccc4)c3=O)c3ccccc3n2)s1 returned FMDV inh -6%, Marburg entry inh inconclusive, HCMV antiviral 16 and Lassa entry inh inconclusive.
Cc1nc(Nc2nc3ccccc3o2)nc2c1CCC2 was read as FMDV inh inconclusive, Marburg entry inh 7.3µM*, HCMV antiviral -29 and Lassa entry inh inconclusive.
`CCOC(=O)C1OC1C(=O)NC(CC(C)C)C(=O)NCCC(C)C` (centres undefined) gave FMDV inh -17%[97.4 µM], VACV mCherry inh -17%[60.7 µM] and VACV Venus inh -4%[60.7 µM].
Screening C[C@]12CC[C@@H](O)C[C@@H]1CC[C@@H]1[C@@H]2CC[C@]2(C)C(=O)[C@H](O)C[C@@H]12 returned FMDV inh -21%, VACV mCherry inh -9% and VACV Venus inh -9%.
Screening O=C(Nc1ccccc1)Nc1cccc(C(F)(F)F)c1 returned FMDV inh 5%, VACV mCherry inh -10%, Marburg entry inh -6%[46.1 µM], HCMV antiviral -34, VACV Venus inh -15% and Lassa entry inh -15%.
Screening CCOc1ccc(N(C(=O)c2ccc(Cl)cc2)S(=O)(=O)c2ccc3c(c2)n(C)c(=O)n3C)cc1 returned FMDV inh -4%, VACV mCherry inh -8%, Marburg entry inh 6%[46.1 µM], HCMV antiviral 1, VACV Venus inh -9% and Lassa entry inh -12%[46.1 µM].
CN(C)CCNC(=O)C(=O)NCC1OCCN1S(=O)(=O)c1cc(F)ccc1F (centres undefined) was read as FMDV inh -13%, VACV mCherry inh inactive, Marburg entry inh 12%, HCMV antiviral -61*, VACV Venus inh -14% and Lassa entry inh -1%.
`O=C(NCCc1ccccn1)C1CC12CCN(C(=O)c1ccc(F)cc1Cl)CC2` (centres undefined) gave FMDV inh 0%, VACV mCherry inh -12% and VACV Venus inh 2%.
Screening CCC(C)c1ccc(S(=O)(=O)N2CCN(C(C)C(=O)NC3CCCC3)CC2)cc1 (centres undefined) returned FMDV inh -7%, VACV mCherry inh -12%, Marburg entry inh -21%, HCMV antiviral inconclusive, VACV Venus inh -21% and Lassa entry inh 2.8µM*.
For Cc1c(-c2nc(-c3ccc(C(C)(C)C)cc3)no2)n(C)oc1=O the results were FMDV inh 63µM*, VACV mCherry inh -3%, Marburg entry inh inconclusive, HCMV antiviral 97, VACV Venus inh -20% and Lassa entry inh inconclusive.
Screening Cc1nc2ccccc2c(=O)n1/N=C/c1c(O)ccc2ccccc12 returned FMDV inh -27%, VACV mCherry inh 13µM*, Marburg entry inh -16%[46.1 µM], HCMV antiviral -31, VACV Venus inh inconclusive and Lassa entry inh 0%[46.1 µM].
O=C(OCc1nc2scc(-c3ccccc3)c2c(=O)[nH]1)c1cc([N+](=O)[O-])ccc1Cl was read as FMDV inh 40µM*, VACV mCherry inh -15%, Marburg entry inh 13%, HCMV antiviral -24, VACV Venus inh -8% and Lassa entry inh 0%.
`Cc1nnc(N/N=C/c2cc(C)n(-c3ccc(F)cc3)c2C)n1N` gave FMDV inh 12%, VACV mCherry inh inconclusive, Marburg entry inh 15µM*, HCMV antiviral 35, VACV Venus inh inconclusive and Lassa entry inh 7.1µM*.
Screening CCOC(=O)C1NNN2C3CCCCC3C(N3CCN(C4CCCCC4)CC3)NC12 (centres undefined) returned Marburg entry inh 5%[46.1 µM].
O=C(CCCN1C(=O)/C(=C\c2ccccc2)SC1=S)Nc1ccc(O)cc1 was read as FMDV inh -24%, VACV mCherry inh inconclusive, Marburg entry inh inconclusive, HCMV antiviral -96*, VACV Venus inh 28µM* and Lassa entry inh inconclusive.
COc1cc(NC(=S)NC2CC2)c(OC)cc1Cl was read as FMDV inh -1%, VACV mCherry inh inactive, Marburg entry inh 0%, HCMV antiviral -81*, VACV Venus inh -1% and Lassa entry inh -3%.
`O=C(CSc1nc2ccccc2nc1Cc1ccccc1F)Nc1cccc(C(F)(F)F)c1` gave FMDV inh -7%, VACV mCherry inh -8%, Marburg entry inh inconclusive, HCMV antiviral 4, VACV Venus inh 0% and Lassa entry inh 5%[46.1 µM].
`CCc1ccc(C2c3[nH]c4ccccc4c3CCN2C(=O)CN2CCN(CC)CC2)cc1` (centres undefined) gave FMDV inh -21%, VACV mCherry inh inconclusive, Marburg entry inh 13µM*, HCMV antiviral 24, VACV Venus inh -29% and Lassa entry inh inconclusive.
`Cc1cccc(Cn2c(NCCO)nc3c2c(=O)n(C)c(=O)n3C)c1` gave FMDV inh inconclusive, VACV mCherry inh inconclusive, Marburg entry inh inconclusive, HCMV antiviral -75*, VACV Venus inh inconclusive and Lassa entry inh -29%.
For Cc1cc(C)c(OCC(=O)Nc2cccc(NC(=O)c3ccco3)c2)c(Br)c1 the results were FMDV inh inconclusive, VACV mCherry inh inconclusive, Marburg entry inh inconclusive, HCMV antiviral -76*, VACV Venus inh -25% and Lassa entry inh -12%.
`COc1ccc(N(C)S(=O)(=O)c2cccc(C(=O)NCC3CCCCC3)c2)cc1` gave FMDV inh -5%, VACV mCherry inh -17%, Marburg entry inh inconclusive, HCMV antiviral -23, VACV Venus inh -9% and Lassa entry inh inconclusive.
For COc1ccc(-c2cc(C(=O)Nc3cc(C)n(Cc4ccc(Cl)cc4)n3)no2)cc1OC the results were FMDV inh 3.5µM*, VACV mCherry inh inconclusive, Marburg entry inh inconclusive, HCMV antiviral inconclusive, VACV Venus inh inconclusive and Lassa entry inh inconclusive.
COc1cc(C(=O)O/N=C(\N)c2ccccn2)cc(OC)c1OC was read as FMDV inh 59% and HCMV antiviral 1.
CCN(C(=O)CN1C(=O)/C(=C/c2ccccc2F)SC1=S)C1CCS(=O)(=O)C1 (centres undefined) was read as FMDV inh 2% and HCMV antiviral inconclusive.
Screening COc1ccc(NC(=O)Cn2c(=O)n(-c3ccccc3)c(=O)c3sccc32)c(OC)c1 returned FMDV inh -17% and HCMV antiviral -39.
N#CC1=C(SCC(=O)c2ccc(Br)cc2)NC2=C(C(=O)CCC2)[C@H]1c1ccco1 was read as Marburg entry inh 8.9µM*.
For Cc1ccc2oc(=O)c3cnn(CC(=O)Nc4ccc(Br)cc4C)c3c2c1 the results were FMDV inh -7%, VACV mCherry inh -4%, Marburg entry inh 1%[46.1 µM], HCMV antiviral 8, VACV Venus inh -10% and Lassa entry inh 4%[46.1 µM].
